Data from PubChem BioAssay (NCI).
This is part of a sample that, as a whole, favours compounds with a hit. Of some 83,000 tested, about 20% had one in any assay.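 Negative percent growth values reflect cell death: -40 means 40% of the cells present at the start died, and -100 means all died.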 Active and inactive are the calls of the source. Rule for the calls: active = growth percent below 10; inactive = the rest.

Columns and labels:
Test in all cases: NCI-60 one-dose screen, 48 h (100 = growth as untreated, 0 = no growth, -100 = all killed)
Conditions in all cases: 10 µM unless noted
RPMI-8226 leukemia = test system: RPMI-8226 leukemia
OVCAR-8 ovarian = test system: OVCAR-8 ovarian
OVCAR-5 ovarian = test system: OVCAR-5 ovarian
OVCAR-4 ovarian = test system: OVCAR-4 ovarian
SK-OV-3 ovarian = test system: SK-OV-3 ovarian
IGROV1 ovarian = test system: IGROV1 ovarian
OVCAR-3 ovarian = test system: OVCAR-3 ovarian
HS 578T breast = test system: HS 578T breast
NCI/ADR-RES ovarian = test system: NCI/ADR-RES ovarian
T-47D breast = test system: T-47D breast

Measured: growth

Cc1ccc(/C=C/c2nn3c(-c4ccco4)nnc3s2)cc1C
inactive: RPMI-8226 leukemia 109% | OVCAR-8 ovarian 88.7% | OVCAR-5 ovarian 107% | OVCAR-4 ovarian 101% | SK-OV-3 ovarian 116% | IGROV1 ovarian 97.5% | OVCAR-3 ovarian 114% | HS 578T breast 102% | NCI/ADR-RES ovarian 108% | T-47D breast 102%

COc1cc(/C=C/C(=O)c2ccc(C)cc2)ccc1Oc1nc(NCCO)nc(N2CCOCC2)n1
active: RPMI-8226 leukemia -18.3%
inactive: OVCAR-8 ovarian 76.1% | OVCAR-5 ovarian 83.6% | OVCAR-4 ovarian 80.6% | SK-OV-3 ovarian 95.9% | IGROV1 ovarian 53.9% | OVCAR-3 ovarian 75.1% | HS 578T breast 79.9% | NCI/ADR-RES ovarian 54.1% | T-47D breast 92.4%

O=C(CN1CCOCC1)NNc1ncnc2ccccc12
inactive: RPMI-8226 leukemia 90.9% | OVCAR-8 ovarian 102% | OVCAR-5 ovarian 69.3% | OVCAR-4 ovarian 96.1% | SK-OV-3 ovarian 107% | IGROV1 ovarian 79.3% | OVCAR-3 ovarian 64.7% | HS 578T breast 89.5% | NCI/ADR-RES ovarian 104% | T-47D breast 41.6%

OC1CCc2c(-c3ccc4ncnc(N5CCc6cc(F)c(Cl)cc65)c4c3)cncc21 (stereo not given)
active: IGROV1 ovarian -13.2% | T-47D breast 7.03%
inactive: RPMI-8226 leukemia 15.9% | OVCAR-8 ovarian 52.9% | OVCAR-5 ovarian 46.6% | OVCAR-4 ovarian 56.1% | SK-OV-3 ovarian 58.1% | OVCAR-3 ovarian 37.6% | HS 578T breast 27.8% | NCI/ADR-RES ovarian 51.1%

Clc1ccc(Cc2nnc3sc(-c4cccnc4)nn23)cc1
inactive: RPMI-8226 leukemia 97.5% | OVCAR-8 ovarian 96.6% | OVCAR-5 ovarian 94.7% | OVCAR-4 ovarian 94.2% | SK-OV-3 ovarian 114% | IGROV1 ovarian 95.4% | OVCAR-3 ovarian 107% | HS 578T breast 101% | NCI/ADR-RES ovarian 81.3% | T-47D breast 89.2%

COc1ccc(/C=C2\SC(=Nc3cc(C)[nH]n3)NC2=O)cc1
inactive: RPMI-8226 leukemia 88.2% | OVCAR-8 ovarian 103% | OVCAR-5 ovarian 90.3% | OVCAR-4 ovarian 97.4% | SK-OV-3 ovarian 85.7% | IGROV1 ovarian 97.3% | OVCAR-3 ovarian 104% | HS 578T breast 91.4% | NCI/ADR-RES ovarian 98.3% | T-47D breast 85.2%

N/C(=N\c1nc2c(Br)cccc2s1)C(Br)Br
inactive: OVCAR-4 ovarian 43.2% | SK-OV-3 ovarian 53% | T-47D breast 33.1%
active: RPMI-8226 leukemia -16.5% | OVCAR-8 ovarian -18% | OVCAR-5 ovarian 8.49% | IGROV1 ovarian -67.6% | OVCAR-3 ovarian -27.4% | HS 578T breast 6.83% | NCI/ADR-RES ovarian 6.58%

COC(=O)C(Cc1ccccc1)NS(=O)(=O)/N=C1\NC(=O)NC1=C(Cl)Cl (stereo not given)
active: RPMI-8226 leukemia 4.3%
inactive: OVCAR-8 ovarian 102% | OVCAR-5 ovarian 115% | OVCAR-4 ovarian 112% | SK-OV-3 ovarian 108% | IGROV1 ovarian 101% | OVCAR-3 ovarian 110% | HS 578T breast 100% | NCI/ADR-RES ovarian 106% | T-47D breast 68.4%

CN(C)S(=O)(=O)c1oc(-c2ccccc2)nc1C#N
inactive: RPMI-8226 leukemia 76% | OVCAR-8 ovarian 94.4% | OVCAR-5 ovarian 100% | OVCAR-4 ovarian 99.7% | SK-OV-3 ovarian 136% | IGROV1 ovarian 38.8% | OVCAR-3 ovarian 62.4% | HS 578T breast 107% | NCI/ADR-RES ovarian 107% | T-47D breast 59.6%

N#Cc1c(-c2ccc(Cl)cc2)nc2c(-c3ccccc3)c(Nc3ccccc3)nn2c1N
active: OVCAR-4 ovarian -7.41%
inactive: RPMI-8226 leukemia 54.1% | OVCAR-8 ovarian 48.6% | OVCAR-5 ovarian 67.4% | SK-OV-3 ovarian 42.7% | IGROV1 ovarian 56.4% | OVCAR-3 ovarian 58.4% | HS 578T breast 37.3% | NCI/ADR-RES ovarian 38.9% | T-47D breast 52.9%

COc1ccc(/C=C/C(=O)c2ccc(NC(=O)CSc3nnc(-c4ccc5nc(-c6ccc(Cl)cc6)[nH]c5c4)o3)cc2)cc1
inactive: RPMI-8226 leukemia 64.4% | OVCAR-8 ovarian 79.5% | OVCAR-5 ovarian 107% | OVCAR-4 ovarian 103% | SK-OV-3 ovarian 106% | IGROV1 ovarian 95.3% | OVCAR-3 ovarian 111% | HS 578T breast 94.7% | NCI/ADR-RES ovarian 107% | T-47D breast 78%

Cc1sc2c(c1C)c(=O)nc1c(-c3nc(-c4ccc(F)cc4)no3)n[nH]n12
inactive: RPMI-8226 leukemia 108% | OVCAR-8 ovarian 104% | OVCAR-5 ovarian 103% | OVCAR-4 ovarian 112% | SK-OV-3 ovarian 101% | IGROV1 ovarian 102% | OVCAR-3 ovarian 121% | HS 578T breast 105% | NCI/ADR-RES ovarian 109% | T-47D breast 95.5%

c1ccc2c(NCCCn3ccnc3)c3oc4ccccc4c3nc2c1
active: RPMI-8226 leukemia -25.4% | OVCAR-8 ovarian -16.9% | OVCAR-5 ovarian 1.5% | OVCAR-4 ovarian -10.6% | IGROV1 ovarian -6.93% | OVCAR-3 ovarian 5.25% | NCI/ADR-RES ovarian 2.5%
inactive: SK-OV-3 ovarian 16.5% | HS 578T breast 19.7% | T-47D breast 17%

COc1ccc(-c2nc3ccc(-c4nnc(SCC(=O)Nc5ccc(C(=O)/C=C/c6ccc(Cl)cc6)cc5)o4)cc3[nH]2)cc1OC
inactive: RPMI-8226 leukemia 75.5% | OVCAR-8 ovarian 106% | OVCAR-5 ovarian 95.2% | OVCAR-4 ovarian 108% | SK-OV-3 ovarian 111% | IGROV1 ovarian 91.9% | OVCAR-3 ovarian 116% | HS 578T breast 96% | NCI/ADR-RES ovarian 108% | T-47D breast 89.4%

N#Cc1c(-c2ccc(Cl)cc2)nc(SCc2ccc(F)cc2)nc1N1CCNCC1
inactive: OVCAR-8 ovarian 38.6% | OVCAR-5 ovarian 86% | OVCAR-4 ovarian 78.7% | SK-OV-3 ovarian 117% | IGROV1 ovarian 39.1% | OVCAR-3 ovarian 37.9% | HS 578T breast 83.3% | NCI/ADR-RES ovarian 51.2% | T-47D breast 71.3%
active: RPMI-8226 leukemia -36.9%

CN(C)CCCOc1c2ccc(Cl)cc2nc2c1oc1ccc(Cl)cc12
inactive: OVCAR-8 ovarian 26.7% | OVCAR-5 ovarian 21.3% | OVCAR-4 ovarian 50.6% | SK-OV-3 ovarian 41.4% | OVCAR-3 ovarian 45.4% | HS 578T breast 26.3% | T-47D breast 58.7%
active: RPMI-8226 leukemia -20.8% | IGROV1 ovarian 6.89% | NCI/ADR-RES ovarian -20.8%

COc1cc(/C=C/C(=O)c2cc(OC)c(OC)c(OC)c2)ccc1Oc1nc(NCCO)nc(N2CCOCC2)n1
inactive: OVCAR-8 ovarian 21.2% | OVCAR-5 ovarian 18.3% | OVCAR-4 ovarian 20% | NCI/ADR-RES ovarian 64.5% | T-47D breast 19.2%
active: RPMI-8226 leukemia -24.9% | SK-OV-3 ovarian 7.04% | IGROV1 ovarian 1.1% | OVCAR-3 ovarian -3.03% | HS 578T breast 7.51%

O=C(c1ccc(O)cc1)C1[C@H](c2ccc(Cl)cc2)[C@@H](c2ccccc2)NC12C(=O)Nc1ccc(Cl)cc12 (stereo not given in full)
inactive: RPMI-8226 leukemia 26.4% | OVCAR-8 ovarian 47.7% | OVCAR-5 ovarian 68.8% | OVCAR-4 ovarian 47.1% | SK-OV-3 ovarian 94.6% | IGROV1 ovarian 38.9% | OVCAR-3 ovarian 33.1% | HS 578T breast 60.5% | NCI/ADR-RES ovarian 36.2% | T-47D breast 31.4%

CC(C)(C)Nc1nc2c(OCCc3ccccc3)cccn2c1-c1cccc(F)c1
active: RPMI-8226 leukemia -22.6% | SK-OV-3 ovarian -17% | OVCAR-3 ovarian -0.703% | HS 578T breast -4.86% | NCI/ADR-RES ovarian 3.69% | T-47D breast 5.21%
inactive: OVCAR-8 ovarian 10.2% | OVCAR-5 ovarian 14.2% | OVCAR-4 ovarian 19.2% | IGROV1 ovarian 10.1%

O=C(N/N=C/c1ccc[nH]1)c1[nH]c2ccc(Br)cc2c1-c1ccccc1
active: RPMI-8226 leukemia -1.05% | IGROV1 ovarian 8.52%
inactive: OVCAR-8 ovarian 13% | OVCAR-5 ovarian 43.7% | OVCAR-4 ovarian 33.2% | SK-OV-3 ovarian 36.7% | OVCAR-3 ovarian 22.2% | HS 578T breast 29.5% | NCI/ADR-RES ovarian 14.8% | T-47D breast 14.1%

O=C1/C(=C/C2=Cc3ccccc3OC2)SC(=S)N1c1ccc(F)cc1
inactive: RPMI-8226 leukemia 104% | OVCAR-8 ovarian 105% | OVCAR-5 ovarian 100% | OVCAR-4 ovarian 96.1% | SK-OV-3 ovarian 108% | IGROV1 ovarian 95.9% | OVCAR-3 ovarian 109% | HS 578T breast 99.2% | NCI/ADR-RES ovarian 108% | T-47D breast 87.7%

CCN(CC)c1ccc(C=O)c(OCc2cn(CC(=O)Nc3ccc(Cl)cc3)nn2)c1
inactive: RPMI-8226 leukemia 57.9% | OVCAR-8 ovarian 75.3% | OVCAR-5 ovarian 91% | OVCAR-4 ovarian 70.4% | SK-OV-3 ovarian 86.8% | IGROV1 ovarian 74.7% | OVCAR-3 ovarian 83.5% | HS 578T breast 87.8% | NCI/ADR-RES ovarian 84.2% | T-47D breast 59.8%

COc1cccc(COc2ccc(/C=C3/C(=O)Nc4cc(Cl)ccc43)cc2)c1
inactive: RPMI-8226 leukemia 78% | OVCAR-8 ovarian 90.8% | OVCAR-5 ovarian 96.1% | OVCAR-4 ovarian 96.6% | SK-OV-3 ovarian 100% | IGROV1 ovarian 87.6% | OVCAR-3 ovarian 105% | HS 578T breast 91% | NCI/ADR-RES ovarian 90.3% | T-47D breast 80.6%

CN1CCc2c(sc3ncnc(N/N=C/c4ccc(Cl)c(Cl)c4)c23)C1
inactive: RPMI-8226 leukemia 41.4% | OVCAR-8 ovarian 31.8% | OVCAR-5 ovarian 71.4% | OVCAR-4 ovarian 20.9% | SK-OV-3 ovarian 28.3% | IGROV1 ovarian 73.2% | OVCAR-3 ovarian 71.5% | HS 578T breast 78.5% | NCI/ADR-RES ovarian 29.6% | T-47D breast 90.4%

CCCCCCNC(=O)Oc1ccc(/C(=C(/C)c2ccccc2)c2ccc(OCCN3CCCCCC3)cc2)cc1
inactive: OVCAR-8 ovarian 66.1% | OVCAR-5 ovarian 69.3% | OVCAR-4 ovarian 49.7% | SK-OV-3 ovarian 98.7% | IGROV1 ovarian 51.4% | OVCAR-3 ovarian 48.9% | HS 578T breast 51.4% | NCI/ADR-RES ovarian 64.5% | T-47D breast 21.6%
active: RPMI-8226 leukemia -27.7%

Cc1cc(C(NC(=O)CCCCCNc2cccc3c2C(=O)N(C2CCC(=O)NC2=O)C3=O)c2cccnc2)c(O)c2ncccc12 (stereo not given)
inactive: RPMI-8226 leukemia 14.6% | OVCAR-8 ovarian 11.1% | OVCAR-5 ovarian 49.8% | OVCAR-4 ovarian 19.4% | SK-OV-3 ovarian 25.4% | OVCAR-3 ovarian 14.2% | NCI/ADR-RES ovarian 79.6% | T-47D breast 12.1%
active: IGROV1 ovarian 9.13% | HS 578T breast 1.22%

N=C1CC(=O)NN1C(=O)CSc1nc2sc3c(c2c(=O)n1-c1ccc(Cl)cc1)CCCC3
inactive: RPMI-8226 leukemia 102% | OVCAR-8 ovarian 100% | OVCAR-5 ovarian 104% | OVCAR-4 ovarian 103% | SK-OV-3 ovarian 98.2% | IGROV1 ovarian 94.5% | OVCAR-3 ovarian 122% | HS 578T breast 94.5% | NCI/ADR-RES ovarian 115% | T-47D breast 83.8%
